Where “and” joins values, the source holds several entries; their conditions need not be identical. Equal values may be shown once. Inconclusive results are not listed. Where a call stands in place of a potency, no number is given. Calls of active or inactive are those of the source. Unless noted, calls come from the whole dose curve; as a rule, active = well fitted curve in the direction sought with a large enough effect; inconclusive = small, poorly fitted or top-dose-only effect, or another doubt; inactive = no such curve, though single readings can be large; an effect the other way counts as inactive or inconclusive.
Key:
[1] = biological target: DNA polymerase III PolC-type (Bacillus subtilis (strain 168)) (UniProt P13267); assay: qHTS Validation Assay for the Inhibitors of DNA Replication in Gram-Positive Bacteria (AID 485295);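 note: reconstituted holoenzyme with PolC plus beta clamp SSB and primase; PicoGreen fluorescence of double-stranded DNA made on primed circular M13 template; series mostly up to about 57 µM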
In short: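 PicoGreen fluorescence (ex 480–485/em 535–540 nm) reports dsDNA synthesized on ssM13Gori template with dNTPs/NTPs. Enzyme: holoenzyme rebuilt from purified PolC, beta subunit, SSB and primase. Compound preincubated before substrate addition; RT throughout.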

[2] = qHTS Validation Assay to Find Inhibitors of Chronic Active B-Cell Receptor Signaling (AID 485345; active = well fitted curve in the direction sought with a large enough effect in the main read-out, with a control signal flat, not every such curve was filed as active)
In short: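 TMD8 ABC-DLBCL cells stably carrying doxycycline-inducible IkappaBalpha–green luciferase fusion plus unfused red luciferase; compounds 46 uM to 3 nM, 4 h at 37C with doxycycline. Corrected green/red luminescence ratio normalized to 10 uM MG-132 and basal cell wells; curves fitted.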

[3] = biological target: Beta-2 adrenergic receptor (Homo sapiens) (UniProt P07550); assay: qHTS validation assay of beta-arrestin-biased ligands of beta2-adrenergic receptor (AID 485366)
In short: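 Tango cells expressing recombinant beta2-AR and beta-arrestin with tTA-driven luciferase, in DMEM with 1% FBS. Compounds were titrated up to 46 microM for 18 hr at 37 degrees C. Luminescence was read 15 min after substrate; curves were fitted and class-assigned.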

[4] = Quantitative high throughput screen for delayed death inhibitors of the malarial parasite plastid, 96 hour incubation (AID 488745); note: nearly all actives have a fitted effect of over 70% in size; note: potency is the fitted concentration of half-maximal effect
In short: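 Luciferase-expressing P. falciparum in erythrocytes (2% hematocrit, 0.1% parasitemia) incubated with compound for 96 h at 37 C, 5% CO2, in RPMI 1640 with 0.5% Albumax. Growth inhibition read as decreased luminescence.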

[5] = Quantitative high throughput screen for delayed death inhibitors of the malarial parasite plastid, 48 hour incubation (AID 488752); note: nearly all actives have a fitted effect of over 65% in size; note: potency is the fitted concentration of half-maximal effect
In short: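 Erythrocytes infected with firefly luciferase-expressing P. falciparum (2% hematocrit, 0.1% parasitemia) cultured with compound for 48 h at 37 C, 5% CO2, in RPMI 1640/0.5% Albumax. Growth inhibition read as loss of luminescence.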

[6] = biological target: Thioredoxin reductase 1, cytoplasmic (Rattus norvegicus) (UniProt O89049); assay: qHTS Assay for Substrates of Mammalian Selenoprotein Thioredoxin Reductase 1 (TrxR1) (AID 488772);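 note: NADPH fluorescence in the first read after selenite addition and not the 8 min delta; series mostly up to about 57 µM; a drop in NADPH fluorescence below the no-compound background marks a TrxR1 substrate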
In short: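 Quantitative HTS in Tris-HCl buffer at pH 7.5 with EDTA and Tween-20, using rat TrxR1, 400 uM NADPH and 400 uM selenite (final). A fall in initial NADPH fluorescence relative to background marked substrate behaviour.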

[7] = biological target: Flap endonuclease 1 (Homo sapiens) (UniProt P39748); assay: qHTS Validation Assay for the Inhibitors of Human Flap endonuclease 1 (FEN1) (AID 488816)
In short: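 Human FEN1 (10 nM) preincubated 15 min at room temperature with compounds, then flap DNA substrate added at 50 nM final. Fluorescence read at 0 and 15 min; concentration-response fitted with four-parameter Hill equation.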

[8] = biological target: M-phase phosphoprotein 8 (Homo sapiens) (UniProt Q99549); assay: qHTS Validation Assay for Inhibitors for MPP8 Chromodomain Interactions with Methylated Histone Tails (AID 488949); note: nearly all actives have a fitted effect of over 55% in size; note: potency is the fitted concentration of half-maximal effect
In short: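 AlphaScreen read-out: streptavidin donor and nickel chelate acceptor beads (final 10 ug/mL), 30 min in the dark at RT. Complex of 50 nM MPP8 and 50 nM b-H3(1-18)K9me3 peptide had been exposed to compounds for 30 min beforehand.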

[9] = biological target: Chromobox protein homolog 1 (Homo sapiens) (UniProt P83916); assay: qHTS Validation Assay for Inhibitors of HP1-beta Chromodomain Interactions with Methylated Histone Tails (AID 488953); note: nearly all actives have a fitted effect of over 50% in size; note: potency is the fitted concentration of half-maximal effect
In short: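 HP1-beta (50 nM) preformed 30 min with biotinylated H3(1-18)K9me3 peptide (50 nM) in PBS pH 7.4, 0.01% Tween-20. Compounds added for 30 min at room temperature. Complex disruption read by AlphaScreen with streptavidin donor/nickel chelate acceptor beads (10 ug/mL each).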

[10] = biological target: Methanococcus maripaludis chaperonin (MmCpn) (UniProt Q6LX38); assay: High-Throughput Screening for Modulators of Cytosolic Chaperonin Activity: MmCpn Primary Screen (AID 488978);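 note: 50 nM MmCpn enzyme hydrolysing 30 µM ATP at 37 °C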
In short: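 ADP formation read by HTRF Transcreener, 665/590 nm emission after 320 nm excitation. Enzyme: archaeal chaperonin at 50 nM final; substrate ATP 30 uM final; 10 min, 37C, after 5 min compound preincubation at RT.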

[11] = biological target: Thyrotropin receptor (Homo sapiens) (UniProt P16473); assay: qHTS Assay for Antagonists of the Thyroid Stimulating Hormone Receptor (AID 488980); note: series mostly up to about 58 µM
In short: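 TSHR-HEK293 cells; 70 uM RO 20-1724 PDE inhibitor; compound + EC80 TSH (4 nM final); anti-cAMP cryptate antibody/cAMP-d2 in lysis buffer, 30 min RT; HTRF 665/620 nm read.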

[12] = biological target: D(1A) dopamine receptor (Homo sapiens) (UniProt P21728); assay: HTS Assay for Allosteric Agonists of the Human D1 Dopamine Receptor: Primary Screen for Agonists (AID 488981)
In short: (§1)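 Tetracycline-induced HEK293 Trex D1 cells with forced coupling to calcium, loaded with no-wash calcium dye; kinetic fluorescence read 180 s after compound addition for agonism, then a further 180 s after an EC20 dopamine challenge for potentiation.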

[13] = biological target: D(1A) dopamine receptor (Homo sapiens) (UniProt P21728); assay: HTS Assay for Allosteric Agonists of the Human D1 Dopamine Receptor: Primary Screen for Potentiators (AID 488982); note: potency is the fitted concentration of half-maximal effect
In short: as §1

[14] = biological target: D(1A) dopamine receptor (Homo sapiens) (UniProt P21728); assay: HTS Assay for Allosteric Agonists of the Human D1 Dopamine Receptor: Primary Screen for Antagonists (AID 488983);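 note: calcium flux response to an EC80 dopamine challenge measured with no-wash dye; nearly all actives have a fitted effect of over 65% in size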
In short: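 Tetracycline-induced HEK293 T-REx D1 line, force-coupled to calcium flux, read with no-wash calcium dye. Compound added after 10 s baseline, read 180 s for agonism, then EC80 dopamine added and read a further 180 s.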

[15] = biological target: Transient receptor potential cation channel subfamily V member 1 (Homo sapiens) (UniProt Q8NER1); assay: HTS Assay for Compounds that Act as Enhancers of the Vanilloid Receptor 1 (AID 488979)
In short: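 TRPV1 cells loaded with Fluo-8 calcium dye; compound added and Ca2+ signal (ex 480/em 520 nm) followed 3 min, then capsaicin at EC20 added and read 2 more min to detect enhancement.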

[16] = biological target: ATP-dependent 6-phosphofructokinase (Trypanosoma brucei brucei) (UniProt O15648); assay: qHTS Assay to Find Inhibitors of T. brucei phosphofructokinase: hit validation (AID 492961); note: series mostly up to about 51 µM
In short: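 Luminescence from ADP-Glo reports ADP generated as T. brucei PFK (1.25 nM) phosphorylates 0.5 mM fructose-6-phosphate using 0.1 mM ATP. Reactions ran 45 min at room temperature, pH 8.0.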

[17] = biological target: Tumor susceptibility gene 101 protein (Homo sapiens) (UniProt Q99816); assay: qHTS Validation Assay for Iinhibitors of HIV-1 Budding by Blocking the Interaction of PTAP/TSG101 (AID 485342; calls by dose curve)
In short: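 FP read-out: FITC-PTAP peptide, 50 nM final, binding Tsg101 binding domain, 10 uM final; 20 min r.t.; 10 mM HEPES pH 7.5, 0.15 M NaCl, 0.01% Tween 20, 3 mM EDTA, 0.1 mM TCEP.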

[18] = biological target: Thioredoxin reductase 1, cytoplasmic (Rattus norvegicus) (UniProt O89049); assay: qHTS Assay for Inhibitors of Mammalian Selenoprotein Thioredoxin Reductase 1 (TrxR1) (AID 488773); details: Potency: inhibition;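 note: drop in NADPH fluorescence over an 8 min run after selenite addition; series mostly up to about 57 µM; nearly all actives have a fitted effect of over 40% in size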
In short: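 Steps: enzyme (90 nM) plus NADPH (400 uM final), 5 min at ~22 deg C; compound added, 15 min; selenite (400 uM final) added; fluorescence followed for 8 min. Concentration-response curves derived from the normalized delta values.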

Chain of Flap endonuclease 1 (Homo sapiens) (P39748 whole entry, looked up): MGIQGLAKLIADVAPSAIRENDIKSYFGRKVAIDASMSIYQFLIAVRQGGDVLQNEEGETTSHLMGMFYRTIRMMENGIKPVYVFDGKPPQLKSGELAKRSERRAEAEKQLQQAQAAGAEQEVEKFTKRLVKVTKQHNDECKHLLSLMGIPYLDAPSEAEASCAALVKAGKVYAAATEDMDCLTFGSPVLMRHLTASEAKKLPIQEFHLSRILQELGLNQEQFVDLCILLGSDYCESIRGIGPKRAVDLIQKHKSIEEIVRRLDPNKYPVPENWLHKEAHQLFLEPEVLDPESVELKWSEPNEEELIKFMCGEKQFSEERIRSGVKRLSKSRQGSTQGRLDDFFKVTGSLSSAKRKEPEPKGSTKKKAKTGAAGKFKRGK
Chain of Thyrotropin receptor (Homo sapiens) (P16473 whole entry, looked up): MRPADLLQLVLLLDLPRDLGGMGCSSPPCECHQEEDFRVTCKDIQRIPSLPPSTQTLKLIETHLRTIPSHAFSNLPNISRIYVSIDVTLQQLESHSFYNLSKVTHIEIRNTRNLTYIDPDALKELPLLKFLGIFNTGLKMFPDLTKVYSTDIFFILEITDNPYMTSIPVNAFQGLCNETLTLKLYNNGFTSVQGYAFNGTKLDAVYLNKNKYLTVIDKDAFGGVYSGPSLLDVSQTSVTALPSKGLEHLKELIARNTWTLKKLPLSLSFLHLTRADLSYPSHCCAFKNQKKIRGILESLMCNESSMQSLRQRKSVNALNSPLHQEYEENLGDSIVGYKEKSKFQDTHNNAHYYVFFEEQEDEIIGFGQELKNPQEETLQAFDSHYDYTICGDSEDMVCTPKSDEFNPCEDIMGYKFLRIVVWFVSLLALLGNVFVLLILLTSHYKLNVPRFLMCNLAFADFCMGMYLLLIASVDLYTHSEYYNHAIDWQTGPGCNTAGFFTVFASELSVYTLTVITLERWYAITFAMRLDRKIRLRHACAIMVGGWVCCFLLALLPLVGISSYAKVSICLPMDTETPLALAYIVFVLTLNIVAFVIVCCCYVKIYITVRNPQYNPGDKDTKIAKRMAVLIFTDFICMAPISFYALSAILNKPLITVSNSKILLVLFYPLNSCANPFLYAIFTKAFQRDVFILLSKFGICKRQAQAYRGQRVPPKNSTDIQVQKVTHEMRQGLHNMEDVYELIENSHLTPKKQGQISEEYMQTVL
Chain of Methanococcus maripaludis chaperonin (MmCpn) (Q6LX38 1-543): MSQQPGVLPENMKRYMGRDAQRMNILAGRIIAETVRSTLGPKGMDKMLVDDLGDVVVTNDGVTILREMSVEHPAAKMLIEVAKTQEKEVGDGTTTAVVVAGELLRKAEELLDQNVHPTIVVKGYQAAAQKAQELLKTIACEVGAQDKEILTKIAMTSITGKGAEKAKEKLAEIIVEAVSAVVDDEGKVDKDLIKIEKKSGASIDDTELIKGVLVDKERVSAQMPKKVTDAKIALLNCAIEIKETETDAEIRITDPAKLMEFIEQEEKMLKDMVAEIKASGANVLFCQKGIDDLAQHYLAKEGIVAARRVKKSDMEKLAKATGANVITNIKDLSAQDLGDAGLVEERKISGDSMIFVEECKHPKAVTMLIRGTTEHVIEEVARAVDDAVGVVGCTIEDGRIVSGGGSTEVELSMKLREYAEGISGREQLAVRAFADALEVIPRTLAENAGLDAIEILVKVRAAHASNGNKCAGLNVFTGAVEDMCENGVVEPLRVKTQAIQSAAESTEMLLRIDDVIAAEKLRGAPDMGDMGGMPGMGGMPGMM
Chain of D(1A) dopamine receptor (Homo sapiens) (P21728 whole entry, looked up): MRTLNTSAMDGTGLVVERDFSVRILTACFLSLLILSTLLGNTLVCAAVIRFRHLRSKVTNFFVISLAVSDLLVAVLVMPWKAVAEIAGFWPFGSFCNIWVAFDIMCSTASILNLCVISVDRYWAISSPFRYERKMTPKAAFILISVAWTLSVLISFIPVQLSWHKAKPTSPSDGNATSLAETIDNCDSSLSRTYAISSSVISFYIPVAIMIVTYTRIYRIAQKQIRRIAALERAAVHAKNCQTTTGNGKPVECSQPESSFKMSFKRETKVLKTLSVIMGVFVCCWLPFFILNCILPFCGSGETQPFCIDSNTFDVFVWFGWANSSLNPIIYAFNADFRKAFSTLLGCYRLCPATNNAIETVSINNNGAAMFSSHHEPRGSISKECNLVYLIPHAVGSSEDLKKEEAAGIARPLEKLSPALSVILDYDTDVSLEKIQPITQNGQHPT
Chain of M-phase phosphoprotein 8 (Homo sapiens) (Q99549 whole entry, looked up): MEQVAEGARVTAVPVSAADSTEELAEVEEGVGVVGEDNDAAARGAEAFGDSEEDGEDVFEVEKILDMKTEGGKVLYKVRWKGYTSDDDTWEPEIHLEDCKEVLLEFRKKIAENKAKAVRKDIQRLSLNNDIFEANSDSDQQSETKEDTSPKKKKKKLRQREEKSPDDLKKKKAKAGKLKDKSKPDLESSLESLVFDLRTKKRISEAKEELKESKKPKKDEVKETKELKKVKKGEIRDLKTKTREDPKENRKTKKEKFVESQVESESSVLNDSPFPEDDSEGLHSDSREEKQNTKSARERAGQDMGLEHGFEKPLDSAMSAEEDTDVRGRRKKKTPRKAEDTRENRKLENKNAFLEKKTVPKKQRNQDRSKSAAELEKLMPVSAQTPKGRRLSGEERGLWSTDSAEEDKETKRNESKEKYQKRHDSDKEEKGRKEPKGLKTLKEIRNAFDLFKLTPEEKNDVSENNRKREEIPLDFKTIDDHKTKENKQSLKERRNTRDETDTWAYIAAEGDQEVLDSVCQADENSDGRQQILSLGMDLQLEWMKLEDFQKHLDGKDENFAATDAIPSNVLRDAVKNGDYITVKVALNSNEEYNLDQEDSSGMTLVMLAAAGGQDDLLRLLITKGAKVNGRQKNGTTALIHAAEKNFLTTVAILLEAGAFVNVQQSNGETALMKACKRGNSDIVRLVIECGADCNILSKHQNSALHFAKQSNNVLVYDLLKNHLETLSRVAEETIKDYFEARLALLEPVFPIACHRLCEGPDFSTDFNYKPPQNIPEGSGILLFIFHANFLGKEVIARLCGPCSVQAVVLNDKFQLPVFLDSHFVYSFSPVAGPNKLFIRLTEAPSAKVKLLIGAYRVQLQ
Chain of Tumor susceptibility gene 101 protein (Homo sapiens) (Q99816 whole entry, looked up, the tested form may be a part): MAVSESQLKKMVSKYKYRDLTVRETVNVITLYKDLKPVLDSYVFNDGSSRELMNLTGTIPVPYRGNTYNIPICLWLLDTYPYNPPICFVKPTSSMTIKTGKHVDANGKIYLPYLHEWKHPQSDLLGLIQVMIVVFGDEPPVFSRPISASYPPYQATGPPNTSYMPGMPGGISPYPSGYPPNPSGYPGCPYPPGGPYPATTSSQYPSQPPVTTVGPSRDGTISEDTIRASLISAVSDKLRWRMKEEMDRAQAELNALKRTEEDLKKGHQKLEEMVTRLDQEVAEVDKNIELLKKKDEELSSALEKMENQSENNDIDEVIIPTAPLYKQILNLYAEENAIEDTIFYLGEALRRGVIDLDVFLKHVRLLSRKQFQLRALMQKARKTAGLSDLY
Chain of DNA polymerase III PolC-type (Bacillus subtilis (strain 168)) (P13267 whole entry, looked up): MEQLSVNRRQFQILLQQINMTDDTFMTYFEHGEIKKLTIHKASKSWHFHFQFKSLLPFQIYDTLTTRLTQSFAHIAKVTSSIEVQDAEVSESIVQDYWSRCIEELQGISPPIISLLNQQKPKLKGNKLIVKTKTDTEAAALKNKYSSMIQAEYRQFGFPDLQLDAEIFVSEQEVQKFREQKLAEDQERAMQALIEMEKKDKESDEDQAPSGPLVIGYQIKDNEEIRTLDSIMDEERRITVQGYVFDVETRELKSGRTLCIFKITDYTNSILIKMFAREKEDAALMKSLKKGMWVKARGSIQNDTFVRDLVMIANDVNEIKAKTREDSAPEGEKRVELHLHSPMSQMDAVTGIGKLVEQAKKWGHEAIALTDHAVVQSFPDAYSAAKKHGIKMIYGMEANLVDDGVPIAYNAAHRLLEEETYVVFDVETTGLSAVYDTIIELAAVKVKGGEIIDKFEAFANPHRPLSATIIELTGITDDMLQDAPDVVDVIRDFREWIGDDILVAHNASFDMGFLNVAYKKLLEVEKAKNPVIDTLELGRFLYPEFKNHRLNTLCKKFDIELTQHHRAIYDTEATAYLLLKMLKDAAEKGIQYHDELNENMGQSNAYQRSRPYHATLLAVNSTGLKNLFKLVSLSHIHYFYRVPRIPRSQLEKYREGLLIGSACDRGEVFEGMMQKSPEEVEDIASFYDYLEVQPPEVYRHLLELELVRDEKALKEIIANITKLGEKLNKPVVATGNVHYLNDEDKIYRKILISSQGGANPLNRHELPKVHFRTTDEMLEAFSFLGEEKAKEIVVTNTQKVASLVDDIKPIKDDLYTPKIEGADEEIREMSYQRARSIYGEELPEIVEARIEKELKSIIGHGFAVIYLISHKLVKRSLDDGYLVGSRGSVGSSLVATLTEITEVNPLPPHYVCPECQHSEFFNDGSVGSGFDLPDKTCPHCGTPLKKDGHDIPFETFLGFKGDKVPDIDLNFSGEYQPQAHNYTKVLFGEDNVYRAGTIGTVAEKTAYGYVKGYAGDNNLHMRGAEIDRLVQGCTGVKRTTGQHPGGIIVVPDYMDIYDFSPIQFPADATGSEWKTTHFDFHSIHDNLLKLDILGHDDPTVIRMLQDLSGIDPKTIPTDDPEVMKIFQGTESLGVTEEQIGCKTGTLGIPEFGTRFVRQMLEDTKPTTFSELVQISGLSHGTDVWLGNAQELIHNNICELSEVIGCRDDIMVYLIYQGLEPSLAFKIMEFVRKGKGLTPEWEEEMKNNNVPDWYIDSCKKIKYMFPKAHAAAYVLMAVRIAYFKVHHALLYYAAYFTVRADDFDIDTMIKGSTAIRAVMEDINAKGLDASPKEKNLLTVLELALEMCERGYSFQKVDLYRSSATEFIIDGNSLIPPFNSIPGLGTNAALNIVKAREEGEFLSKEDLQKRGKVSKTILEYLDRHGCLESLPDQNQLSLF
Chain of Chromobox protein homolog 1 (Homo sapiens) (P83916 whole entry, looked up): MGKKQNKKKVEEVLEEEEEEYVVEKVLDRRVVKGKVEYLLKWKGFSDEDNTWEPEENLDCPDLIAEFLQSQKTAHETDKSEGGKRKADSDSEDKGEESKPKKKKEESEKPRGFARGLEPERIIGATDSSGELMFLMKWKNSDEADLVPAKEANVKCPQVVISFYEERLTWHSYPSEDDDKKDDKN

| Compound | Potency [1] | Potency [2] | outcome [3] | Potency [4] | Potency [5] | outcome [6] | Potency [7] | Potency [8] | Potency [9] | outcome [10] | outcome [11] | Potency [12] | Potency [13] | Potency [14] | outcome [15] | Potency [16] | outcome [17] | Potency [18] |
| --- | --- | --- | --- | --- | --- | --- | --- | --- | --- | --- | --- | --- | --- | --- | --- | --- | --- | --- |
| NC(CO)C(=O)NNCc1ccc(O)c(O)c1O (stereo not given) | inactive | inactive | inactive | inactive | inactive | inactive | inactive | 31.6 µM (active) | 35.5 µM (active) | inactive | inactive | inactive | inactive | inactive |  |  |  |  |
| Clc1ccccc1C(c1ccccc1)(c1ccccc1)n1ccnc1 | inactive | inactive | inactive | 1.17 µM (active) | 1.04 µM (active) | inactive | inactive | inactive | 0.0084 µM (active) | inactive | inactive | inactive | inactive | inactive | inactive | inactive |  |  |
| CC#C[C@]1(O)CC[C@H]2[C@@H]3CCC4=CC(=O)CCC4=C3[C@@H](c3ccc(N(C)C)cc3)C[C@@]21C | inactive |  | inactive |  |  | inactive | inactive | 11.9 µM (active) | 25.1 µM (active) | inactive |  | inactive | 2.31 µM (active) | inactive |  | inactive | inactive | inactive |
| CN1CCN(CCCN2c3ccccc3Sc3ccc(Cl)cc32)CC1 | inactive |  | inactive |  |  | inactive | inactive | 25.1 µM (active) and 15 µM (active) | 31.6 µM (active) | inactive | inactive | inactive | inactive |  |  |  | inactive | inactive |
| COc1ccc(CCN(C)CCCC(C#N)(c2ccc(OC)c(OC)c2)C(C)C)cc1OC (stereo not given) | inactive |  | inactive |  |  |  |  |  |  | inactive | inactive | inactive | inactive | inactive |  |  | inactive |  |
| Cc1cnc(C(=O)NCCc2ccc(S(=O)(=O)NC(=O)NC3CCCCC3)cc2)cn1 | inactive | inactive | inactive | inactive | inactive | inactive | inactive |  |  | inactive | inactive | inactive | inactive | inactive | inactive |  |  | inactive |
| NC12CC3CC(CC(C3)C1)C2 | inactive | inactive | inactive | inactive | inactive | inactive |  | inactive | inactive | inactive |  | inactive | inactive | inactive | inactive |  |  |  |
| CN(C)C(=O)C(CCN1CCC(O)(c2ccc(Cl)cc2)CC1)(c1ccccc1)c1ccccc1 | inactive |  | inactive |  |  | inactive |  |  |  | inactive |  | inactive | inactive | inactive |  |  | inactive | inactive |
| CC(C)(C)C(=O)Oc1ccc(S(=O)(=O)Nc2ccccc2C(=O)NCC(=O)O)cc1 |  |  |  |  |  |  |  |  |  |  |  |  |  |  |  | inactive |  |  |
| CNCCCC12CCC(c3ccccc31)c1ccccc12 | inactive |  | inactive |  | inactive | inactive | inactive | inactive | inactive | inactive | inactive |  | inactive |  |  |  |  |  |
| CN1C(C(=O)Nc2ccccn2)=C(O)c2ccccc2S1(=O)=O | inactive |  | inactive | inactive | inactive | inactive | inactive | inactive |  | inactive | inactive | inactive | inactive | inactive | inactive | inactive |  | inactive |

— PubChem BioAssay (NCATS)
